This note sets out measurements from PubChem BioAssay (NCI).

Each structure is given as a SMILES string. The panel holds about 79,000 compounds, 15% with a hit somewhere; the sample as a whole holds those more often. Calls of active or inactive are those of the source. No stated cut-off is given here; in the data, active means growth inhibition above about 70%; inactive means the rest.

A short description of the first test: NCI Yeast Anticancer Drug Screen. Data for the rad50 strain (AID 155).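 Further: 0% = growth of vehicle-only cultures of the same strain.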 Particulars: S. cerevisiae rad50 strain growth inhibition; at 50.0 µM; hits give high values. The procedure, abridged:
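Yeast carrying a defined DNA repair defect were exposed to test compounds, and growth was compared with vehicle-treated controls to give percent inhibition.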
As to `CCOC(=O)c1cc2c(cn1)[nH]c1ccccc12`, the growth inhibition was 41.2% (inactive).

In the case of `Nc1nc(-c2cccc(S(=O)(=O)F)c2)cs1`, the growth inhibition was 42.5% (inactive).

`Cc1c(Cl)cc([N+](=O)[O-])c(O)c1[N+](=O)[O-]`: the growth inhibition is 6.1% (inactive).

With `c1cc(C2N3CCCN2CC3)ccn1` (stereo not drawn), the growth inhibition is 10% (inactive).

As to `C/C=C/CC1(CC)C(=O)NC(=S)NC1=O`, the growth inhibition was 3.8% (inactive).

On to `N#CCCc1ccccc1`, for which the growth inhibition is -2.25% (inactive).

For the compound `CCN(CC)CCN(CC)CC.CCN(CC)CCN(CC)CC.[Cu+2].[Cu+2].[O-][Cl+3]([O-])([O-])[O-].[OH3+].[OH3+]`, the growth inhibition was -2.85% (inactive).

As to `c1ccc(CC[N+]23CC[N+](CCc4ccccc4)(CC2)C3)cc1`, the growth inhibition is 27.9% (inactive).

As for `CCOC(OCC)c1ccc2c(c1)OCO2`, the growth inhibition was 5.65% (inactive).

Consider `CCN(CC)CCn1c(=O)c2ccccc2n(CCN(CC)CC)c1=O`, for which the growth inhibition is 19.6% (inactive).

`Cn1cnc([N+](=O)[O-])c1[Se]c1nc(N)nc2nc[nH]c12`: the growth inhibition is -24.1% (inactive).

In the case of `CCC1(C/C=C/Cl)C(=O)NC(=O)NC1=O`, the growth inhibition was 7.65% (inactive).

For the compound `O=C1C(NCC(O)CO)=C(N2CC2)C(=O)C(NCC(O)CO)=C1N1CC1` (stereo not drawn), the growth inhibition is -0.05% (inactive).

As to `CC[C@@H](C)C(=O)O[C@H]1[C@H](O)[C@H]2[C@@H](CN3C[C@@H](C)CC[C@H]3[C@@]2(C)O)[C@@H]2C[C@]34O[C@@]5(O)[C@@H](OC(=O)[C@](C)(O)[C@@H](C)O)CC[C@@]3(C)[C@@H]5[C@@H](OC(C)=O)[C@@H](OC(C)=O)[C@H]4[C@@]21O`, the growth inhibition is 8.75% (inactive).

Regarding `O[C@H]1[C@H](O)[C@@H](O)CN2CC[C@H](O)[C@H]12`, the growth inhibition was -25.9% (inactive).

Consider `CCCn1cc2c3c(cccc31)[C@H]1C[C@@H](C)CN(C)[C@@H]1C2`, for which the growth inhibition is 49.4% (inactive).

With `CCCCCCCC(N)CC(=O)O` (stereo not drawn), the growth inhibition is -24.2% (inactive).

In the case of `CC1=C(C)CN(CCc2c[nH]c3ccccc23)C(C#N)C1` (stereo not drawn), the growth inhibition is 0.6% (inactive).

As for `NC(Cc1ccc(Cl)cc1)c1nn[nH]n1` (stereo not drawn), the growth inhibition is -5.5% (inactive).

With `O=[N+]([O-])c1ccc(/C=C/C=C/C=C/C=C/c2ccc(S(=O)(=O)F)cc2Cl)c(Cl)c1`, the growth inhibition was -1.05% (inactive).

As to `O=[C-]/C=C/c1ccccc1.[C-]#[O+].[C-]#[O+].[Fe+2].[c-]1ccccc1`, the growth inhibition is 21.8% (inactive).

In the case of `O=C(O)C1CCCN1[N+](=O)[O-]` (stereo not drawn), the growth inhibition was -21.7% (inactive).

With `O=S(=O)(O)O.[In]`, the growth inhibition was 22.2% (inactive).

For `O=C(O)C(F)(F)F.O=C(O)C(F)(F)F.[C-]#[O+].[Ru].c1ccc([PH+](c2ccccc2)c2ccccc2)cc1.c1ccc([PH+](c2ccccc2)c2ccccc2)cc1`, the growth inhibition is 1.5% (inactive).

As to `[CH3][Sn]([CH3])([Br])[CH2]CCBr`, the growth inhibition was 84.2% (active).

`COCC(C)OC(=O)Cc1ccccc1` (stereo not drawn): the growth inhibition is -10.9% (inactive).

Regarding `C1=C[N-]c2c3c(ccc2=C1)=CC=C[N-]3.C1=C[N-]c2c3c(ccc2=C1)=CC=C[N-]3.C1=C[N-]c2c3c(ccc2=C1)=CC=C[N-]3.[Co+3].[O-][Cl+3]([O-])([O-])O`, the growth inhibition is -8.95% (inactive).

As to `Cc1cc(C(C)(C)C)ccc1O`, the growth inhibition was 27.4% (inactive).

In the case of `CCCCCC(=O)C[n+]1ccccc1` (tested in a mixture with another compound), the growth inhibition was -11.7% (inactive).

Regarding `CCOP(=O)(OCC)OP(=O)(OCC)OCC`, the growth inhibition was -9.35% (inactive).

For `C1CC[N+]2=C(C1)OCCC2`, the growth inhibition is 12.1% (inactive).

As to `[C-]#[O+].[C-]#[O+].[C-]#[O+].[C-]#[O+].[C-]#[O+].[C-]#[O+].[Fe].[Fe].c1ccc([P-]c2ccccc2[P-]c2ccccc2)cc1` (stereo not drawn), the growth inhibition was 8.7% (inactive).

As to `[Cl][Hg][c]1ccccc1N=Nc1ccccc1`, the growth inhibition is 91.7% (active).

For the compound `COc1ccc2c(c1O)[C@@]13CCCC=C1[C@@H](C2)[N+](C)(C)CC3`, the growth inhibition is 22.4% (inactive).

Turning to `COc1ccc(O)c2c(=O)c3c(OC)cc4c(c3oc12)[C@@H]1C=CO[C@@H]1O4`, the growth inhibition is 16.6% (inactive).

`C/C=C\C(C)=C/C(C)C(=O)CC(O)CC1CC(=O)NC(=O)C1` (stereo not drawn): the growth inhibition was 11.6% (inactive).

Consider `O=C(O)c1ccccc1N(CCO)CCCl`, for which the growth inhibition was -11.2% (inactive).

For the compound `O=C(Cc1ccccc1)OCC1CCCO1` (stereo not drawn), the growth inhibition was 18.2% (inactive).

Turning to `CC(Oc1ccc(-c2ccccc2)cc1)C(=O)O` (stereo not drawn), the growth inhibition is -14.8% (inactive).

A short description of a further test: NCI Yeast Anticancer Drug Screen. Data for the mec2-1 strain (AID 157). The note with it: S. cerevisiae mec2-1 strain, at 50.0 µM, hits give high values. The method, boiled down:
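Vehicle-treated cultures served as reference for growth inhibition of compound-exposed mec2-1 yeast.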
With `CCOC(=O)c1cc2c(cn1)[nH]c1ccccc12`, the growth inhibition was 34.2% (inactive).

As for `Nc1nc(-c2cccc(S(=O)(=O)F)c2)cs1`, the growth inhibition is 20.8% (inactive).

As to `Cc1c(Cl)cc([N+](=O)[O-])c(O)c1[N+](=O)[O-]`, the growth inhibition was -1.45% (inactive).

In the case of `c1cc(C2N3CCCN2CC3)ccn1` (stereo not drawn), the growth inhibition is -27.7% (inactive).

As to `C/C=C/CC1(CC)C(=O)NC(=S)NC1=O`, the growth inhibition is 7% (inactive).

Consider `N#CCCc1ccccc1`, for which the growth inhibition is -7.95% (inactive).

Regarding `CCN(CC)CCN(CC)CC.CCN(CC)CCN(CC)CC.[Cu+2].[Cu+2].[O-][Cl+3]([O-])([O-])[O-].[OH3+].[OH3+]`, the growth inhibition is 1.85% (inactive).

Consider `c1ccc(CC[N+]23CC[N+](CCc4ccccc4)(CC2)C3)cc1`, for which the growth inhibition was 3.2% (inactive).

Consider `CCOC(OCC)c1ccc2c(c1)OCO2`, for which the growth inhibition was -5.75% (inactive).

`CCN(CC)CCn1c(=O)c2ccccc2n(CCN(CC)CC)c1=O`: the growth inhibition is 13.1% (inactive).

Take `Cn1cnc([N+](=O)[O-])c1[Se]c1nc(N)nc2nc[nH]c12`: the growth inhibition is -12% (inactive).

For `CCC1(C/C=C/Cl)C(=O)NC(=O)NC1=O`, the growth inhibition is -3.5% (inactive).

As to `O=C1C(NCC(O)CO)=C(N2CC2)C(=O)C(NCC(O)CO)=C1N1CC1` (stereo not drawn), the growth inhibition is 7% (inactive).

For `CC[C@@H](C)C(=O)O[C@H]1[C@H](O)[C@H]2[C@@H](CN3C[C@@H](C)CC[C@H]3[C@@]2(C)O)[C@@H]2C[C@]34O[C@@]5(O)[C@@H](OC(=O)[C@](C)(O)[C@@H](C)O)CC[C@@]3(C)[C@@H]5[C@@H](OC(C)=O)[C@@H](OC(C)=O)[C@H]4[C@@]21O`, the growth inhibition is 6.25% (inactive).

Take `O[C@H]1[C@H](O)[C@@H](O)CN2CC[C@H](O)[C@H]12`: the growth inhibition was -24.1% (inactive).

Turning to `CCCn1cc2c3c(cccc31)[C@H]1C[C@@H](C)CN(C)[C@@H]1C2`, the growth inhibition was 45.4% (inactive).

Regarding `CCCCCCCC(N)CC(=O)O` (stereo not drawn), the growth inhibition is -44.2% (inactive).

For `CC1=C(C)CN(CCc2c[nH]c3ccccc23)C(C#N)C1` (stereo not drawn), the growth inhibition is 2.3% (inactive).

`NC(Cc1ccc(Cl)cc1)c1nn[nH]n1` (stereo not drawn): the growth inhibition is 1.25% (inactive).

`O=[N+]([O-])c1ccc(/C=C/C=C/C=C/C=C/c2ccc(S(=O)(=O)F)cc2Cl)c(Cl)c1`: the growth inhibition was -2.85% (inactive).

For `O=[C-]/C=C/c1ccccc1.[C-]#[O+].[C-]#[O+].[Fe+2].[c-]1ccccc1`, the growth inhibition is 2.5% (inactive).

For the compound `O=C(O)C1CCCN1[N+](=O)[O-]` (stereo not drawn), the growth inhibition is -5.95% (inactive).

Turning to `O=S(=O)(O)O.[In]`, the growth inhibition is 41.6% (inactive).

With `O=C(O)C(F)(F)F.O=C(O)C(F)(F)F.[C-]#[O+].[Ru].c1ccc([PH+](c2ccccc2)c2ccccc2)cc1.c1ccc([PH+](c2ccccc2)c2ccccc2)cc1`, the growth inhibition is 22.2% (inactive).

In the case of `[CH3][Sn]([CH3])([Br])[CH2]CCBr`, the growth inhibition is 88.1% (active).

With `COCC(C)OC(=O)Cc1ccccc1` (stereo not drawn), the growth inhibition was -8.2% (inactive).

As to `C1=C[N-]c2c3c(ccc2=C1)=CC=C[N-]3.C1=C[N-]c2c3c(ccc2=C1)=CC=C[N-]3.C1=C[N-]c2c3c(ccc2=C1)=CC=C[N-]3.[Co+3].[O-][Cl+3]([O-])([O-])O`, the growth inhibition is -16.4% (inactive).

With `Cc1cc(C(C)(C)C)ccc1O`, the growth inhibition was -4.1% (inactive).

For the compound `CCCCCC(=O)C[n+]1ccccc1` (tested in a mixture with another compound), the growth inhibition was -1.4% (inactive).

With `CCOP(=O)(OCC)OP(=O)(OCC)OCC`, the growth inhibition was -29.6% (inactive).

For `C1CC[N+]2=C(C1)OCCC2`, the growth inhibition was -2.15% (inactive).

As for `[C-]#[O+].[C-]#[O+].[C-]#[O+].[C-]#[O+].[C-]#[O+].[C-]#[O+].[Fe].[Fe].c1ccc([P-]c2ccccc2[P-]c2ccccc2)cc1` (stereo not drawn), the growth inhibition is 26.9% (inactive).

`[Cl][Hg][c]1ccccc1N=Nc1ccccc1`: the growth inhibition is 98.5% (active).

For the compound `COc1ccc2c(c1O)[C@@]13CCCC=C1[C@@H](C2)[N+](C)(C)CC3`, the growth inhibition is 13.7% (inactive).

As for `COc1ccc(O)c2c(=O)c3c(OC)cc4c(c3oc12)[C@@H]1C=CO[C@@H]1O4`, the growth inhibition is -29.6% (inactive).

As for `C/C=C\C(C)=C/C(C)C(=O)CC(O)CC1CC(=O)NC(=O)C1` (stereo not drawn), the growth inhibition was -20.4% (inactive).

Turning to `O=C(O)c1ccccc1N(CCO)CCCl`, the growth inhibition is -10.4% (inactive).

`O=C(Cc1ccccc1)OCC1CCCO1` (stereo not drawn): the growth inhibition was -6.6% (inactive).

Take `CC(Oc1ccc(-c2ccccc2)cc1)C(=O)O` (stereo not drawn): the growth inhibition is -1.25% (inactive).
